Source: publication PMC5540273 (PLoS ONE, 2017)

Assays:
Details in all cases: concentration: 1 μM, replicates: in singlicate; n = 1
MAP3K15 = test system: MAP3K15
MAP3K1 = test system: MAP3K1
MAP3K2 = test system: MAP3K2
MAP3K3 = test system: MAP3K3
MAP3K4 = test system: MAP3K4
MAP4K2 = test system: MAP4K2
MAP4K3 = test system: MAP4K3
MAP4K4 = test system: MAP4K4
MAP4K5 = test system: MAP4K5
MAPKAPK2 = test system: MAPKAPK2
MAPKAPK5 = test system: MAPKAPK5
MARK1 = test system: MARK1
MARK2 = test system: MARK2
MARK3 = test system: MARK3
MARK4 = test system: MARK4
MAST1 = test system: MAST1
MEK1 = test system: T1, MEK1
T1 construct: gene MAP2K1

MEK2 = test system: T2, MEK2
T2 construct: gene MAP2K2

MEK3 = test system: T3, MEK3
T3 construct: gene MAP2K3

MEK4 = test system: T4, MEK4
T4 construct: gene MAP2K4
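Note: KINOMEscan kinase panel screen.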

Structure (SMILES)	%Inh (MAP3K15) [%]	%Inh (MAP3K1) [%]	%Inh (MAP3K2) [%]	%Inh (MAP3K3) [%]	%Inh (MAP3K4) [%]	%Inh (MAP4K2) [%]	%Inh (MAP4K3) [%]	%Inh (MAP4K4) [%]	%Inh (MAP4K5) [%]	%Inh (MAPKAPK2) [%]	%Inh (MAPKAPK5) [%]	%Inh (MARK1) [%]	%Inh (MARK2) [%]	%Inh (MARK3) [%]	%Inh (MARK4) [%]	%Inh (MAST1) [%]	%Inh (MEK1) [%]	%Inh (MEK2) [%]	%Inh (MEK3) [%]	%Inh (MEK4) [%]
NCCC(NC(=O)c1cc(Br)c(-c2ccnc3[nH]ccc23)s1)c1ccccc1.O=C(O)C(F)(F)F.O=C(O)C(F)(F)F (stereo not shown) [GSK1307810]	65	16	38	2	0	23	15	45	0	0	0	7	26	0	11	15	0	0	93.7	52
CN(c1ccc(NC(=O)N2CCN(CCCN3CCOCC3)CC2)cc1)c1ccnc(Nc2ccc(CS(C)(=O)=O)cc2)n1.Cl [GW830899]	0	0	0	8	15	0	18	7	30	0	0	0	1	1	30	0	0	23	0	0
Cc1cc(-c2c(-c3ccc(F)cc3)ncn2CCCN2CCOCC2)nc(N)n1 [SB-222517]	0	24	30	0	15	0	5	0	0	0	0	23	0	0	32	14	21	47	23	26
Cc1ccc(O)cc1Nc1ccnc2cc(-c3ccc(CN4CCCCC4)o3)ccc12 [GW557777]	7	67	29	7	0	29	0	2	3	0	0	8	8	0	0	0	17	30	2	0
CCNc1nccc(-c2c(-c3ccc(F)cc3)ncn2C2CCN(C)CC2)n1	0	0	0	0	0	0	0	0	0	0	0	0	0	0	0	46	4	15	0	0
COc1ccc(C2=C(Nc3cccc(O)c3)C(=O)NC2=O)cc1 [SB-390766]	0	24	0	0	0	0	0	0	0	0	0	46	0	0	19	0	0	0	0	0
Cc1ccc(NC(=O)c2cccc(N3CCCCC3)c2)cc1-c1ccc(C(=O)NCC2CC2)cc1 [GSK1917008]	11	17	0	0	28	5	80	16	22	18	0	0	0	20	10	0	0	0	0	8
Cn1cc(-c2ccc3c(c2)CCN3C(=O)Cc2cc(F)cc(C(F)(F)F)c2)c2c(N)ncnc21 [GSK2635225]	0	3	33	12	41	0	25	0	31	10	0	0	9	0	2	0	0	0	0	29
N#CC1(c2cccc(C(=O)Nc3cccc(Oc4ccc5nc(NC(=O)C6CC6)sc5n4)c3)c2)CC1	0	0	22	0	19	0	58	68	50	0	0	0	0	0	0	0	18	19	11	0
Cc1ccc(Nc2ccnc(Nc3ccc(C)c(F)c3)n2)cc1O.Cl [GW582868]	0	2	0	0	40	0	96.8	5	2	0	0	0	0	0	0	28	0	0	13	28
CC(C)c1nc(-c2cccc(NS(=O)(=O)c3c(F)cccc3F)c2)c(-c2ccnc(Nc3ccc(N4CCOCC4)nc3)n2)s1.Cl [GSK1723980]	7	13	28	71	28	0	47	0	48	0	0	0	0	0	40	0	5	35	15	98.6
CC(=O)Nc1cn2nc(Oc3cccc(NC(=O)c4cccc(C(F)(F)F)c4)c3)ccc2n1	0	0	0	22	19	0	91.7	36	90	0	0	0	0	8	20	8	0	18	0	0
O=C(Nc1n[nH]c2nc(-c3ccccc3O)ccc12)C1CC1 [SB-711880]	0	0	19	4	0	0	44	58	0	0	0	0	43	0	0	31	5	25	40	34
Nc1ncc(-c2ccc3nccc(-c4ccncc4)c3c2)cc1S(=O)(=O)N1CCCCC1 [GSK1693850]	0	9	0	1	14	16	0	5	6	5	0	0	15	0	0	0	0	0	13	33
O=C(O)C(F)(F)F.O=c1[nH]ccc2nc(N[C@@H]3CCNC3)nc(Nc3cc(Cl)cc(Cl)c3)c12 [GSK2188764]	26	24	81	78	19	99.9	77	94.1	76	31	47	52	87	85	41	28	79	84	88	72
O=C(Nc1n[nH]c2cc(-c3cccs3)ccc12)C1CC1 [SB-731284]	57	52	34	44	0	9	0	13	0	0	4	47	21	0	35	6	47	24	51	46
COc1cccc(-c2nc(-c3ccccc3)[nH]c2-c2ccncc2)c1 [SB-610250]	0	16	9	0	0	0	0	1	0	17	0	0	0	0	0	22	0	0	0	0
COc1cccc(NC(=O)NCCNc2ccnc(Nc3ccc(F)cc3)n2)c1 [GSK1379879]	0	1	0	0	36	0	10	0	0	20	0	0	0	0	5	0	19	0	10	5
O=C1NC(=O)C(c2ccccc2Cl)=C1Nc1cccc(Cl)c1 [SB-342409]	0	10	1	3	3	0	5	0	0	37	0	0	0	2	0	0	2	5	0	0
Fc1cc(Cl)ccc1Nc1ccnc2cc(-c3ccc(CN4CCOCC4)o3)ccc12 [GW560109]	23	38	0	0	0	0	72	25	11	7	0	0	0	2	0	3	0	38	0	31
